# PubChem BioAssay (Tox21)
# Inconclusive results are not listed. Values without a mark were called inactive. Calls come from the whole dose curve; as a rule, active = well fitted cell-killing curve with a large enough effect in the repeat runs; inconclusive = weak or mixed curves, or effect the other way; inactive = flat fitted curve, though single readings scatter.
# Assay: qHTS assay to identify small molecule antagonists of the estrogen receptor alpha (ER-alpha) signaling pathway using the BG1 cell line in the presence of 0.1 nM 17-beta-estradiol - cell viability counter screen (AID 1259241); note: nearly all actives have a fitted effect of over 40% in size
# Details: VM7Luc4E2 (BG1) viability, CellTiter-Fluor protease, 22 h, 0.1 nM estradiol agonist added; series mostly up to 92.4 µM; activity change, negative = cytotoxicity: at the top concentration
# Text: National Center for Advancing Translational Sciences [NCATS]
# NIH Chemical Genomics Center [NCGC]
# U.S. Environmental Protection Agency [EPA]
# National Institutes of Environmental Health Sciences [NIEHS]
# National Toxicology Program [NTP]
# U.S. Food and Drug Administration [FDA]
# Estrogen receptor (ER), a member of the nuclear hormone receptor plays an important role in development, metabolic homeostasis and reproduction. Two subtypes of ER, ER-alpha and ER-beta, have similar expression patterns with some uniqueness in both types. Endocrine disrupting chemicals (EDCs) and their interactions with steroid hormone receptors like ER causes disruption of normal endocrine function. Therefore, it is important to understand the effect of environmental chemicals in ER signaling pathway. For identifying ER antagonists, VM7Luc4E2 cell line was used to screen against Tox21 compound libraries.
# VM7Luc4E2 cell line (provided by Denison MS, University of California) endogenously express full-length ER-alpha and is stably transfected with a plasmid containing four estrogen responsive elements (ERE) upstream of a luciferase reporter gene. The current screening for identification of ER-alpha inhibitors against Tox21 compound libraries used lower concentration (0.1 nM) of 17beta-Estradiol as a stimulator. The cytotoxicity of the Tox21 compound libraries against VM7Luc4E2 cell line was tested by measuring live-cell protease activity using CellTiter-Fluor assay in the same wells.
# Tox21 Assay Protocol Summary:
# VM7Luc4E2 cells were cultured in phenol red free assay medium containing 10% charcoal stripped FBS for 5 days prior to the assay. The cells were dispensed at 4,000 cells/well in 4 uL of assay medium into white wall/solid-bottom 1536-well plates (Corning Life Sciences, Corning, NY) using a Multidrop Combi (ThermoFisher Scientific, Waltham, MA) dispenser. After the assay plates were incubated at 37C and 5% CO2 for 24 hr, 23 nL of compounds dissolved in DMSO, positive controls or DMSO only was transferred to the assay plates by a Pintool station (Kalypsys, San Diego, CA). The transfer of compounds was followed by the addition of 1 uL of 0.1 nM (final concentration) agonist (17beta-Estradiol)/assay medium using a Flying Reagent Dispenser (FRD, Aurora Discovery, San Diego, CA). The plates were incubated at 37C and 5% CO2 for 22 hr. For cytotoxicity assay, 1 uL of CellTiter-Fluor reagent (Promega Corporation, Madison, WI) was added to each well using the FRD and after 30 min incubation at 37C and 5% CO2, The fluorescence intensity was measured using ViewLux plate reader (PerkinElmer, Shelton, CT).
# % is set by controls: 0 for no effect and ±100 for the full control effect.
row,Compound,"activity change, negative = cytotoxicity"
1,C1CN2CCC1CC2,-0.0879% [at 42.5 µM]
2,CC(Cc1ccccc1)NCCCCl (stereo not given),2.67% [at 42.5 µM]
3,O=C(Cl)/C=C/C(=O)Cl,-4.14%
4,ClCCN1CCCC1,1.38% [at 42.5 µM]
5,COc1cccc([C@@]2(O)CCCC[C@@H]2CN(C)C)c1,-0.764% [at 42.5 µM]
6,CC[C@@H](CO)NC(=O)[C@@H]1C=C2c3cccc4c3c(cn4C)C[C@H]2N(C)C1,3% [at 42.5 µM]
7,CCOC(=O)CCl,-2.42%
8,CN=CNc1ccc(C)cc1C,4.19%
9,NC(=O)CS(=O)C(c1ccccc1)c1ccccc1 (stereo not given),16.4% [at 42.5 µM]
10,O=C1CCCCC1Cl (stereo not given),4.03%
11,C[C@H]1CCCC(=O)CCC/C=C/c2cc(O)cc(O)c2C(=O)O1,-20.6% [at 42.5 µM]
12,O=C/C=C/c1ccco1,1.69%
13,N#CC(Br)(Br)C(N)=O,-11.2%
14,CC[C@@H](CO)NC(=O)[C@@H]1C=C2c3cccc4[nH]cc(c34)C[C@H]2N(C)C1,-0.844% [at 42.5 µM]
15,CCCN1CCC[C@@H]2Cc3[nH]ncc3C[C@H]21,1.23% [at 42.5 µM]
16,BrCc1ccc(Br)cc1,1.49%
17,N#CN=C1SCCN1Cc1ccc(Cl)nc1,3.31%
18,Cc1cc(OC(=O)N(C)C)nn1C(=O)N(C)C,9.05%
19,COC(=O)[C@@H](N)CCCN/C(N)=N/[N+](=O)[O-],-0.109% [at 42.5 µM]
20,CCC(=O)OC1(c2ccccc2)CCN(C)CC1,0.0888%

row,Compound,"activity change, negative = cytotoxicity"
1,O=c1[nH]c2ccccc2o1,2.69%
2,CN(CCO)CCO,14%
3,CCOP(=S)(OCC)Oc1ccc(Cl)cc1Cl,2.69%
4,C[C@H](N)C(=O)c1ccccc1,-7.71%
5,CON(C)C(=O)Nc1ccc(Br)c(Cl)c1,2.07%
6,CCCOC(=O)Cc1ccc(OCC(=O)N(CC)CC)c(OC)c1,3.49% [at 42.5 µM]
7,O=C(O)c1c(Cl)ccc2cc(Cl)cnc12,-7.17%
8,CCc1ccc(C2CCNCC2)cc1,-1.66% [at 42.5 µM]
9,C[C@@H](N)[C@@H](O)c1ccccc1,0.857% [at 42.5 µM]
10,O=S1(=O)OCCO1,14.5%
11,CCN1CCCC1CNC(=O)C(O)(c1ccccc1)c1ccccc1 (stereo not given),-7.3% [at 42.5 µM]
12,CC[C@H](O)C(C[C@H](C)N(C)C)(c1ccccc1)c1ccccc1,-0.7%
13,CC1N=C(N)OC1c1ccccc1 (stereo not given),-8.94%
14,Oc1ccc(Cc2ccc(O)cc2)cc1,-1.84%
15,CCOC(=O)c1ncn2c1CN(C)C(=O)c1c(I)cccc1-2,0.908% [at 42.5 µM]
16,O=C(NC(=O)c1c(F)cccc1F)Nc1cc(Cl)c(F)c(Cl)c1F,-0.798%
17,C=CCCC#N,6.24%
18,CS(=O)(=O)Cl,-0.626%
19,O=C1CC(=O)NC(=O)N1,0%
20,CCC1(c2ccccc2)CCC(=O)NC1=O (stereo not given),4.02% [at 42.5 µM]
